PolyA inh = inhibitors of polyadenylation in S. cerevisiae; activity score, % at 12 µM; 0.02% of 300,000 active; S. cerevisiae SKY197-pL101 polyadenylation reporter, beta-gal luminescence; efflux-impaired pdr1/pdr3 knockout yeast; score 100 = 6 SD above DMSO;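 active = lowest replicate activity score at least 50, where 100 means six control SD above control mean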;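 note: yeast exposed to compound for 9 h at 30 °C; higher score means more reporter readthrough which indicates perturbed polyadenylation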
NALP1 yeast inh = blocks the NALP1 inflammasome reconstituted in yeast; S. cerevisiae NALP1/ASC/caspase-1 growth, X-gal OD620, 72 h; inhibition, % at 10 µM; 0.61% of 280,000 active; in the data active = inhibition mostly above about 24%, no sharp cut-off; inactive = mostly below about 32%
HTR5A ag = HTR5A agonism, opioid heterodimer counter-screen | HTR5A agonist assay, luminescence, cell-based | activation, % at 9.3 µM | 0.61% of 340,000 active | AID 504692; in the data active = activation mostly above about 9.5%, no sharp cut-off; inactive = mostly below about 7.6%;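 note: 0% = cells with vehicle only and 100% = reference agonist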
HTR5A inv ag = inverse agonist of human HTR5A in OPRM1-OPRD1 counter-screen; inhibition, % at 9.3 µM; 0.083% of 340,000 active; HTR5A cell line, luminescence, inverse agonism; AID 504634; in the data active = inhibition mostly above about 23%, no sharp cut-off; inactive = mostly below about 18%;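 note: 0% = cells with DMSO and 100% = no-cell wells with DMSO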
OPRM1-OPRD1 inv = inverse agonists of human mu-delta opioid receptor heterodimerization; cell-based MOR-DOR heterodimer luminescence, inverse agonism; inhibition, % at 9.3 µM; 0.21% of 340,000 active; AID 504357; in the data active = inhibition above about 22%, passing the limit was not always enough;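 note: 0% = cells with DMSO and 100% = wells without cells with DMSO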
MOR-DOR ag-1 = OPRM1-OPRD1 heterodimerization agonism. cells, luminescence. activation, % at 9.3 µM. 0.3% of 340,000 active. AID 504326;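 note: 0% = vehicle-treated cells and 100% = reference agonist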
MOR-DOR ag-2 = promotes OPRM1-OPRD1 heterodimerization in HTR5A counter-screen; shares compounds with HTR5A ag; activation, % at 9.3 µM; U2OS counter-screen cells, complementation luminescence, 3 h; 13% of 800 active; AID 504913
HTR5A ag confirm = confirmation of human HTR5A agonists. shares compounds with HTR5A ag. HTR5A agonist cell assay, luminescence. activation, % at 9.3 µM. 17% of 800 active; in the data active = activation above about 17%;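 note: 0% = cells with vehicle only and 100% = full reference agonist response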
An asterisk follows results filed as active. Shown are actives, neighbours in structure and some others; about 1.6% of the full set was active somewhere. Cut-off read from the data, not from the text of the source, unless noted: active = activation above about 18%; inactive = the rest.

Screening COc1ccc2c(c1)CC/C(=C/c1ccncc1)C2=O returned PolyA inh -12, NALP1 yeast inh 37, HTR5A ag -3, HTR5A inv ag -23, OPRM1-OPRD1 inv 2 and MOR-DOR ag-1 0.
Screening COc1ccc(OCCC(=O)Nc2cc3c(cc2C(=O)O)OCCCO3)cc1 returned HTR5A ag 15*, HTR5A inv ag -72, OPRM1-OPRD1 inv 2, MOR-DOR ag-1 0, MOR-DOR ag-2 -1 and HTR5A ag confirm -1.
Screening CC(=O)c1ccc(OCC(=O)OCC(=O)NCc2ccco2)cc1 returned HTR5A ag 5, HTR5A inv ag -13, OPRM1-OPRD1 inv 6 and MOR-DOR ag-1 -1.
For COc1ccc(NC(=O)NCCN2CCN(c3cccc(Cl)c3)CC2)cc1 the results were PolyA inh -13, NALP1 yeast inh 24, HTR5A ag 19*, HTR5A inv ag -58, OPRM1-OPRD1 inv -17, MOR-DOR ag-1 3, MOR-DOR ag-2 15 and HTR5A ag confirm 23*.
`COc1ccc(NC(=O)C2CCCN(CCCc3ccccc3)C2)cc1OCC(C)C` (stereo unspecified) gave PolyA inh 25, NALP1 yeast inh 12, HTR5A ag 16*, HTR5A inv ag -20, OPRM1-OPRD1 inv -33, MOR-DOR ag-1 7, MOR-DOR ag-2 7 and HTR5A ag confirm 6.
For O=C(COc1ccc2c(c1)OCO2)Nc1ccc2c(c1)oc1ccccc12 the results were PolyA inh -5, NALP1 yeast inh 13, HTR5A ag 16*, HTR5A inv ag -58, OPRM1-OPRD1 inv -18, MOR-DOR ag-1 3, MOR-DOR ag-2 6 and HTR5A ag confirm 8.
For CC1CCCCN1CC(=O)c1c(N)n(Cc2ccccc2)c(=O)n(C)c1=O (stereo unspecified) the results were NALP1 yeast inh -3, HTR5A ag 1, HTR5A inv ag -3, OPRM1-OPRD1 inv 7 and MOR-DOR ag-1 -1.
COc1cc(OC)cc(-c2nc3ccccc3c(=O)n2OC(=O)c2ccccc2C)c1 was read as PolyA inh -5, NALP1 yeast inh 28, HTR5A ag 22*, HTR5A inv ag -36, OPRM1-OPRD1 inv -38, MOR-DOR ag-1 8, MOR-DOR ag-2 6 and HTR5A ag confirm 12.
For O=c1[nH]c(C2CCN(S(=O)(=O)c3ccccc3C(F)(F)F)CC2)nc2c1nnn2Cc1ccccc1 the results were PolyA inh 0, NALP1 yeast inh 20, HTR5A ag 16*, HTR5A inv ag -47, OPRM1-OPRD1 inv -21, MOR-DOR ag-1 3, MOR-DOR ag-2 0 and HTR5A ag confirm 5.
CC(=O)Nc1ccc(Nc2nc(C(F)(F)F)nc3c2nnn3Cc2ccccc2Cl)cc1 was read as PolyA inh 36, NALP1 yeast inh 7, HTR5A ag -2, HTR5A inv ag 6, OPRM1-OPRD1 inv -6 and MOR-DOR ag-1 1.
Screening CC(C)(C)OC(=O)C[C@@H]1C/C=C\C[C@@H](CC(=O)N[C@H](CO)Cc2ccccc2)C(=O)N2CCC[C@@H]2COC1=O returned HTR5A ag 16*, HTR5A inv ag 2, OPRM1-OPRD1 inv 18, MOR-DOR ag-1 -3, MOR-DOR ag-2 23* and HTR5A ag confirm -1.
Screening CC(=O)n1cc([C@H]2C=C(C(=O)N3CCOCC3)O[C@@H](OCCCCO)C2)c2ccccc21 returned PolyA inh 13, HTR5A ag 6, HTR5A inv ag -16, OPRM1-OPRD1 inv 13 and MOR-DOR ag-1 -2.
Screening CSc1nc(=S)c2[nH]c(=S)[nH]c2[nH]1 returned PolyA inh -9, NALP1 yeast inh 7, HTR5A ag 0, HTR5A inv ag -2, OPRM1-OPRD1 inv 12 and MOR-DOR ag-1 -2.
`COc1ccc(N2C(=O)CCC(C(=O)O)C2c2ccc(F)cc2)cc1` (stereo unspecified) gave PolyA inh 4, NALP1 yeast inh 21, HTR5A ag 16*, HTR5A inv ag -23, OPRM1-OPRD1 inv 9, MOR-DOR ag-1 -2, MOR-DOR ag-2 1 and HTR5A ag confirm 4.
For CS(=O)(=O)Nc1cccc(C(=O)CC2(O)C(=O)Nc3ccccc32)c1 (stereo unspecified) the results were PolyA inh 3, NALP1 yeast inh 6, HTR5A ag -2, HTR5A inv ag 5, OPRM1-OPRD1 inv 17 and MOR-DOR ag-1 -3.
For O=C([C@@H]1Cc2ccccc2CN1)N1CCN(Cc2ccccc2)CC1 the results were PolyA inh 14, NALP1 yeast inh 9, HTR5A ag -3, HTR5A inv ag 10, OPRM1-OPRD1 inv 8 and MOR-DOR ag-1 -1.
For O=C(NCCc1c[nH]c2ccccc12)/C(=C\c1cccnc1)NC(=O)c1ccccc1Br the results were PolyA inh -2, HTR5A ag 22*, HTR5A inv ag -37, OPRM1-OPRD1 inv 10, MOR-DOR ag-1 -2, MOR-DOR ag-2 0 and HTR5A ag confirm 2.
COc1cc(C(CCN2CCCCC2)c2c(OC)cc(OC)c3c(C)cc(=O)oc23)cc(OC)c1OC (stereo unspecified) was read as PolyA inh -22, NALP1 yeast inh 11, HTR5A ag -2, HTR5A inv ag 14, OPRM1-OPRD1 inv 15 and MOR-DOR ag-1 -3.
For COc1ccc(C(=O)N/N=C/c2cc(Br)ccc2O)cc1OC the results were PolyA inh -10, NALP1 yeast inh -6, HTR5A ag 17*, HTR5A inv ag -55, OPRM1-OPRD1 inv 0, MOR-DOR ag-1 0, MOR-DOR ag-2 -1 and HTR5A ag confirm -3.
For CCOc1ccc(NC(=O)Nc2nc(SCC)ns2)cc1 the results were PolyA inh 0, NALP1 yeast inh -23, HTR5A ag 18*, HTR5A inv ag 24, OPRM1-OPRD1 inv -77, MOR-DOR ag-1 15, MOR-DOR ag-2 2 and HTR5A ag confirm 5.
`CCN(CC)CCCNC(=S)N1CCN(c2nc3ccccc3n2CC)CC1` gave PolyA inh -2, NALP1 yeast inh 9, HTR5A ag 19*, HTR5A inv ag -30, OPRM1-OPRD1 inv 3, MOR-DOR ag-1 0, MOR-DOR ag-2 2 and HTR5A ag confirm 46*.
`CCCCCC(=O)N(O)C1CC(=O)N(c2ccccc2)C1=O` (stereo unspecified) gave PolyA inh -16, NALP1 yeast inh 4, HTR5A ag -4, HTR5A inv ag 6, OPRM1-OPRD1 inv -7 and MOR-DOR ag-1 1.
For CC(=O)NC(=S)Nc1ccc(NC(=O)COc2ccc(Cl)cc2Cl)cc1 the results were PolyA inh -8, NALP1 yeast inh 21, HTR5A ag 27*, HTR5A inv ag -33, OPRM1-OPRD1 inv -52, MOR-DOR ag-1 8, MOR-DOR ag-2 0 and HTR5A ag confirm -3.
`O=C(C[n+]1ccccc1)Nc1ccc(Oc2ccccc2)cc1` gave PolyA inh 2, NALP1 yeast inh 2, HTR5A ag 4, HTR5A inv ag 22, OPRM1-OPRD1 inv 7 and MOR-DOR ag-1 -1.

Source: PubChem (several laboratories)
